Only some compounds are listed: those with a hit (about 4.7% of all), similar ones and a draw of the others.
ATXN viability: Viability Counterscreen for Primary qHTS for Inhibitors of ATXN expression. hit rate 0.49% among 400,000. AID 651635, 2014. S2 cells (HEK-293 line with an ATXN2-luciferase reporter) viability, CellTiter-Fluor protease fluorescence, 24 h. Potency, µM (titrated, usually from 56.7 µM), actives largely listed as cytotoxic; further: nearly all actives have a fitted effect of over 40% in size
DRD3 agonist: qHTS of D3 Dopamine Receptor Agonist: qHTS; D(3) dopamine receptor (Homo sapiens), P35462; D3R DiscoveRx beta-arrestin cells, luminescence, 90 min; max activation, %; hit rate 0.58% among 410,000; in the data active means max activation above about 30%
Target sequence (P35462 whole entry, looked up): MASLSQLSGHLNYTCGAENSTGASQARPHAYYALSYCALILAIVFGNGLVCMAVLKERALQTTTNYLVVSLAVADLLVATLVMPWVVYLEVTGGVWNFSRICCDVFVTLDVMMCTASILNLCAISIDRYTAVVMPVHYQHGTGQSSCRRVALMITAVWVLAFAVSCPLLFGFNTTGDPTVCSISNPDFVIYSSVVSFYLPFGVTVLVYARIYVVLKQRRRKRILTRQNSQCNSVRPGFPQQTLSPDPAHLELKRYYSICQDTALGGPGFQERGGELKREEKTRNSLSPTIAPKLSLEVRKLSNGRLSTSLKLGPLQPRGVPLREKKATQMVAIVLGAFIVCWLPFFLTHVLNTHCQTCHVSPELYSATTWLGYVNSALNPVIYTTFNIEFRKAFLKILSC
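Agonist-mode cell screen: cells plated at 1500/well and incubated overnight at 37 °C, then exposed to library compounds for 90 min at 37 °C. Detection reagent was added for 30–60 min at room temperature, and luminescence was read.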
ATXN2 expr inh: Primary qHTS for Inhibitors of ATXN expression; HEK-293 ATXN2-luciferase reporter, luminescence, 24 h; AID 1745845, 2022; Potency, µM (highest dose often 57 µM), actives largely listed as inhibitors; hit rate 0.72% among 360,000; further: nearly all actives have a fitted effect of over 55% in size
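qHTS (up to 57 uM final) was run with 24 h compound exposure of reporter cells at 37 °C. Each well was multiplexed: SteadyGlo luminescence measured ATXN2-luciferase expression after a fluorogenic Gly-Phe-AFC viability readout (25 uM final).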
TGFb SMAD3 inh: qHTS for Inhibitors of TGF-b. AID 588855, 2011. HepG2 CAGA-GFP TGF-b/SMAD3 reporter, GFP fluorescence, 18 h; TGF-beta stimulated, 500 pg/mL final. Potency, µM (titrated, usually from 46.1 µM), actives largely listed as inhibitors. hit rate 1.2% among 410,000; further: nearly all actives have a fitted effect of over 65% in size
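HEPG2 CAGA-GFP reporter cells (1000/well, DMEM with 1% FBS) received compounds, then recombinant TGF-beta at 500 pg/mL final for 18 hours at 37 degrees C. Per-cell GFP summed per well was normalised to unstimulated and stimulated DMSO controls before curve fitting.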
DRD3 antagonist: qHTS of D3 Dopamine Receptor Antagonist: qHTS; max response, negative = inhibition, %; hit rate 2.5% among 360,000; D3R cells, DiscoveRx beta-arrestin luminescence, antagonist mode; active compounds read low; in the data active means max response below about -50%; inconclusive means no clear call, values can overlap the other calls
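Cells expressing the human receptor were seeded at 1500 cells/well, incubated overnight at 37 degrees C in 5% CO2, then exposed to library compounds with dopamine controls for 90 minutes at 37 degrees C before luminescent detection.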
HepG2 viability: qHTS for Inhibitors of TGF-b: Cytotox Counterscreen. HepG2 CAGA-GFP viability, ATP luminescence, 18 h. hit rate 0.76% among 410,000. Potency, µM (series often up to 46.1 µM), most hits filed as cytotoxic
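HepG2 CAGA-GFP cells (1000/well, DMEM with 1% FBS) received compound, then TGF-beta at 500 pg/mL final, and were incubated 18 hours at 37 degrees C. Viability was read by CellTiter-Glo luminescence. Media-only wells were set as complete cell-killing and DMSO as no toxicity.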
Large screens that a line does not name were inactive; ! = not confirmed by another sample. Unless noted, the call rests on the fitted dose curve; in most records, active means well fitted curve in the direction sought with a large enough effect; inconclusive means small, poorly fitted or top-dose-only effect, or another doubt; inactive means no such curve, though single readings can be large; an effect the other way counts as inactive or inconclusive.

Cc1ccc(CN2CCN(CC(=O)N=Nc3c(O)[nH]c4ccccc34)CC2)cc1	DRD3 antagonist -90
Cc1onc(-c2ccccc2)c1C(=O)Nc1nc(-c2ccccc2)cs1	DRD3 antagonist -55.9
CN(C)c1cccc(C(=O)NCC2Cc3cccc(-c4cncnc4)c3O2)c1 (configuration not stated)	none (no result: DRD3 agonist, ATXN2 expr inh, TGFb SMAD3 inh, DRD3 antagonist, HepG2 viability)
CCC(=O)N1c2ccccc2CC1C(=O)NCCCN1CCN(c2cc(C)ccc2C)CC1 (configuration not stated)	ATXN viability inconclusive (no result: DRD3 antagonist)
O=C(NCCCN1CCN(c2cccc(Cl)c2)CC1)Nc1ccccc1C(F)(F)F	TGFb SMAD3 inh inconclusive (no result: DRD3 antagonist)
Cc1ccc(N2CCN(C(=O)c3ccccc3Br)CC2)c(C)c1	none
CC[n+]1ccc(/C=C/c2ccc(N(C)C)cc2)c2ccccc21	ATXN viability 8.9µM, ATXN2 expr inh inconclusive, TGFb SMAD3 inh 6.3µM
C[C@H](CO)N1C[C@H](C)[C@@H](CN(C)S(C)(=O)=O)Oc2ccc(NC(=O)C3CCCCC3)cc2C1=O	DRD3 agonist 52, TGFb SMAD3 inh inconclusive
O=C(c1ccc(-c2ccccc2)cc1)N1CCN(c2ccc3c(c2)C2CC3CCN2C(=O)OCc2ccccc2)CC1 (configuration not stated)	TGFb SMAD3 inh inconclusive
COc1ccc(-n2ccnc(NCc3cccs3)c2=O)cc1OC	none (no result: DRD3 antagonist)
O=C(CSc1nnc2ccc3ccccc3n12)Nc1ccccc1Cl	none (no result: ATXN viability, ATXN2 expr inh, DRD3 antagonist)
CCOC(=O)c1c(NC(=O)c2cccs2)sc2c1CC(C)(C)OC2	HepG2 viability 0.1µM
COCc1cc(C)nc(N2CCN(Cc3ccccc3)CC2)c1C#N	DRD3 antagonist -90
O=C(CN1CCC(C(=O)c2ccc(F)cc2)CC1)NCc1ccccc1F	DRD3 antagonist -79
OC(Cc1ccc2ccccc2n1)c1ccccc1 (configuration not stated)	none (no result: ATXN viability, DRD3 agonist, ATXN2 expr inh, DRD3 antagonist)
CC(C)(CNC(=O)c1cnn(-c2ncc3c(n2)-c2ccccc2CCC3)c1C1CC1)N1CCOCC1	none (no result: DRD3 agonist, ATXN2 expr inh, TGFb SMAD3 inh, DRD3 antagonist, HepG2 viability)
O=C(C1CCC(CNS(=O)(=O)c2cccs2)CC1)N1CCN(c2ccc(Cl)cc2)CC1 (configuration not stated)	DRD3 agonist 41!, ATXN2 expr inh inconclusive, TGFb SMAD3 inh inconclusive
CCOc1ccc(NC(=O)c2nn(C)c3c2COc2ccccc2-3)cc1	DRD3 agonist 55 (no result: ATXN viability, ATXN2 expr inh, DRD3 antagonist)
COc1ccc(C)cc1NC(=O)NC1CC(=O)N(c2ccc3c(c2)OCCO3)C1 (configuration not stated)	HepG2 viability 11µM (no result: ATXN2 expr inh)
O=C1/C(=C\c2ccco2)SC(=S)N1Cc1ccccc1	DRD3 antagonist inconclusive
CCn1c(-c2ccccc2F)nc2cc(NC(C)=O)cc(C(=O)N3CCNC(=O)C3CC(=O)OC)c21 (configuration not stated)	none (no result: DRD3 agonist, ATXN2 expr inh, TGFb SMAD3 inh, DRD3 antagonist, HepG2 viability)
CCN1C/C(=C/c2ccc(N3CCOCC3)cc2)C(=O)/C(=C/c2ccc(N3CCOCC3)cc2)C1	ATXN2 expr inh 22µM (no result: ATXN viability)
COc1ccccc1Cn1c(CNS(=O)(=O)c2ccc(CC(C)C)cc2)nc2cccnc21	TGFb SMAD3 inh 13µM (no result: ATXN viability, ATXN2 expr inh, DRD3 antagonist)
Cc1cccc(C)c1NC(=O)CN1C(=O)c2ccccc2Sc2ncccc21	none (no result: DRD3 antagonist)
CC(C)(C)OC(=O)COc1cc(OCC(=O)OC(C)(C)C)c2c(=O)cc(-c3ccccc3)oc2c1	ATXN viability 20µM, ATXN2 expr inh 20µM, TGFb SMAD3 inh inconclusive
COc1ccc(-c2nc3ccccc3o2)cc1NC(=O)c1ccc(OCC(C)C)cc1	none (no result: DRD3 antagonist)
Cc1ccc2c(CN(C)Cc3ccc(OC(F)F)cc3)cc(=O)oc2c1C	HepG2 viability 13µM
O=C(CCCCCNC(=O)N1CCn2c1nc1ccccc12)N[C@@H](Cc1ccccc1)C(=O)O	DRD3 agonist 30
CCOC(=O)c1cc(C)n(CC2CCC(C(=O)Nc3ccccc3OC)CC2)c1C (configuration not stated)	TGFb SMAD3 inh 11µM (no result: ATXN viability, ATXN2 expr inh, DRD3 antagonist)
Cc1oc(-c2cccc(Cl)c2)nc1CN1CCC(C(=O)N2CCN(c3ccccn3)CC2)CC1	DRD3 antagonist -51
COc1cc(C(=O)N/N=C/c2ccc(OC)c(CN3CCN(c4ccc(F)cc4)CC3)c2)ccc1O	TGFb SMAD3 inh inconclusive, DRD3 antagonist -74.9 (no result: ATXN2 expr inh)
Cc1ccc(OCCN2CCN(c3ncnc4sc(C)c(C)c34)CC2)cc1	DRD3 agonist 33
O=C(CCl)Nc1cc(-c2ccccc2)nn1-c1ccccc1	ATXN viability 32µM, ATXN2 expr inh inconclusive, TGFb SMAD3 inh inconclusive, DRD3 antagonist inconclusive
COc1ccc([N+](=O)[O-])cc1NC(=S)NC(NC(=O)C(c1ccccc1)c1ccccc1)C(Cl)(Cl)Cl (configuration not stated)	ATXN viability inconclusive, ATXN2 expr inh 22µM, TGFb SMAD3 inh 4.5µM, DRD3 antagonist -80
CC(=O)Nc1nc(-c2ccccc2)nc(-c2ccccc2OC(C)=O)n1	TGFb SMAD3 inh inconclusive
CCn1c(SCC(=O)c2ccccc2)nnc1-c1cccc(Cl)c1	TGFb SMAD3 inh inconclusive (no result: DRD3 antagonist)
Cc1ccc(N2CCN(C(=O)C3CCC(CNS(=O)(=O)c4ccc(Br)s4)CC3)CC2C)cc1 (configuration not stated)	none (no result: DRD3 antagonist)
O=c1[nH]c(=S)[nH]c2c1[C@H](C1CC1)O[C@H](CCc1ccccc1)C2	DRD3 antagonist -84 (no result: TGFb SMAD3 inh, HepG2 viability)
CCC(C)Sc1ccc(-c2nc3ccccn3c2NCc2ccccc2)cc1OC (configuration not stated)	ATXN viability inconclusive, ATXN2 expr inh inconclusive, TGFb SMAD3 inh 13µM
CCC(C)NCCCOc1c(C)cc(C)cc1Br (configuration not stated)	TGFb SMAD3 inh inconclusive, DRD3 antagonist -54
Oc1cccc(-c2c3nc(c(-c4cccc(O)c4)c4ccc([nH]4)c(-c4cccc(O)c4)c4nc(c(-c5cccc(O)c5)c5ccc2[nH]5)CC4)C=C3)c1	ATXN viability 7.1µM (no result: TGFb SMAD3 inh, DRD3 antagonist, HepG2 viability)
COc1ccccc1-c1nnc(SCC(=O)NCc2c(C)c(Cl)cc(C(C)C)c2O)o1	ATXN viability inconclusive, ATXN2 expr inh inconclusive, TGFb SMAD3 inh 17.8µM
CCOc1ccc(NC2=C(Cl)C(=O)N(C3CCCCC3)C2=O)cc1	ATXN viability inconclusive
O=C(c1ccc(Cl)cc1)C1CCN(Cc2ccccc2)CC1	DRD3 antagonist -114 (no result: ATXN2 expr inh)
CN1C=C/C(=C\c2cc[n+](C)c3ccccc23)c2ccccc21	ATXN viability inconclusive, ATXN2 expr inh 8.4µM, TGFb SMAD3 inh inconclusive
Cc1ccc2nc3c(cc2c1)c(C)nn3-c1ccccc1	none (no result: ATXN viability)
COC(=O)[C@@]1(Cc2ccc(OC)cc2)[C@@H]2C(=CC(=O)[C@H]2CC(=O)C(=O)N2CCCC2)CN1C(=O)c1ccccc1	ATXN viability 28µM, ATXN2 expr inh inconclusive, TGFb SMAD3 inh inconclusive
O=C(CCn1ccc2cc(S(=O)(=O)N3CCCC3)ccc21)NCc1ccccc1Cl	none (no result: DRD3 antagonist)
Cc1cc(C(=O)N2CCN(Cc3ccc4c(c3)OCO4)CC2)cs1	DRD3 antagonist -92
CC(C)(C)n1ncc2c(=O)n(Cc3ccccc3Cl)cnc21	none (no result: ATXN viability, DRD3 agonist, ATXN2 expr inh, DRD3 antagonist)
CC(C)(O)[C@H]1CC[C@@](C)([C@H]2[C@@H](O)C[C@@]3(C)[C@@H]4C[C@H](O[C@@H]5O[C@H](CO)[C@@H](O)[C@H](O)[C@@H]5O)[C@H]5C(C)(C)[C@@H](O[C@@H]6OC[C@@H](O)[C@H](O)[C@@H]6O)CC[C@@]56C[C@@]46CC[C@]23C)O1	none (no result: ATXN viability, DRD3 agonist, TGFb SMAD3 inh, DRD3 antagonist, HepG2 viability)
Cc1ccccc1CNC(=O)c1ccccc1C	none
Cc1cc(C(=O)N/N=C/c2ccc([N+](=O)[O-])o2)c(C)o1	ATXN viability inconclusive, TGFb SMAD3 inh 18µM, HepG2 viability 11µM (no result: ATXN2 expr inh)

Source: PubChem
